Reference: the supplement of paper PMC12669032
Values without a mark were called inactive.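 The calls were made as follows: active = AUC reduced over 20% with Padj below 0.05 in at least 2 of 3 replicates; inactive = otherwise.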

Columns and labels:
Roseburia intestinalis = assay: growth AUC relative to DMSO control (median of replicates) (fraction); higher = more growth (less inhibition), active = hit call of the paper; conditions: 20 µM; 24 h
Procedure, shortened: (§1)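 For each compound at 20 µM (1% DMSO), gut bacterial monocultures seeded at OD600 0.05 grew anaerobically in mGAM at 37 °C in round-bottom 96-well plates. Hourly OD600 readings over 24 h gave growth curves whose minimum OD was set to 0. Area under these curves was normalised to the plate median of solvent-only wells, or to row and column medians on the industrial chemical plate. Values are medians of three biological replicates grown on separate days.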

Streptococcus salivarius = assay: as above; conditions: 20 µM; 24 h
Procedure, shortened: as §1

SMILES: O=C(NC(=O)c1c(F)cccc1F)Nc1cc(Cl)c(OC(F)(F)C(F)C(F)(F)F)cc1Cl (stereo not drawn)
- growth AUC (Roseburia intestinalis): 1.02
- growth AUC (Streptococcus salivarius): 0.958

SMILES: CC(C)(C)C(O)C(Oc1ccc(Cl)cc1)n1cncn1 (stereo not drawn)
- growth AUC (Roseburia intestinalis): 1.03
- growth AUC (Streptococcus salivarius): 1.03

SMILES: Nc1nc(N)nc(NC2CC2)n1
- growth AUC (Roseburia intestinalis): 0.97
- growth AUC (Streptococcus salivarius): 0.981

SMILES: Nc1nc(N)nc(Cl)n1
- growth AUC (Roseburia intestinalis): 1.05
- growth AUC (Streptococcus salivarius): 1.03

SMILES: COC(=O)C1(O)c2ccccc2-c2ccccc21
- growth AUC (Roseburia intestinalis): 1
- growth AUC (Streptococcus salivarius): 1

SMILES: CCN(CC)C(=O)/C(Cl)=C(/C)OP(=O)(OC)OC
- growth AUC (Roseburia intestinalis): 1.01
- growth AUC (Streptococcus salivarius): 0.994

SMILES: Nc1c(Cl)c(F)nc(OCC(=O)O)c1Cl
- growth AUC (Roseburia intestinalis): 1
- growth AUC (Streptococcus salivarius): 1

SMILES: CCS(=O)c1c(C#N)nn(-c2c(Cl)cc(C(F)(F)F)cc2Cl)c1N (stereo not drawn)
- growth AUC (Roseburia intestinalis): 1.01
- growth AUC (Streptococcus salivarius): 1.06

SMILES: CC(C)C1(C)N=C(c2nc3ccccc3cc2C(=O)O)NC1=O (stereo not drawn)
- growth AUC (Roseburia intestinalis): 1.03
- growth AUC (Streptococcus salivarius): 0.935

SMILES: CNC(=O)Oc1ccc(N(C)C)c(C)c1
- growth AUC (Roseburia intestinalis): 0.949
- growth AUC (Streptococcus salivarius): 0.992

SMILES: CP(=O)(O)CC(=O)O
- growth AUC (Roseburia intestinalis): 1.09
- growth AUC (Streptococcus salivarius): 0.998

SMILES: CC1(C)CC/C(=C\c2ccc(Cl)cc2)C1(O)Cn1cncn1 (stereo not drawn)
- growth AUC (Roseburia intestinalis): 1.02
- growth AUC (Streptococcus salivarius): 0.993

SMILES: C[C@@H](Oc1ccc(Oc2cnc3cc(Cl)ccc3n2)cc1)C(=O)O
- growth AUC (Roseburia intestinalis): 1.04
- growth AUC (Streptococcus salivarius): 1.01

SMILES: O=C(O)c1c(Cl)ccc2cc(Cl)cnc12
- growth AUC (Roseburia intestinalis): 0.978
- growth AUC (Streptococcus salivarius): 1.05
